According to publication PMC4336329 (PLoS ONE, 2015):
Among all 310,000 compounds or so, about 14,000 (4.5%) showed an effect of 50% or more. The effect is printed as a negative number. Many of the other results were omitted from the sample, so strong results are more common in it than they were.

Target: human ether-à-go-go-related gene (hERG) potassium channel (human, UniProt Q12809)
Assay: primary screen, population patch clamp on CHO cells stably expressing hERG; higher = less effect of the substance
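Further: peak tail current of the secondary pulse compared with the same well before compound.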

Chain of human ether-à-go-go-related gene (hERG) potassium channel (Q12809 whole entry, looked up): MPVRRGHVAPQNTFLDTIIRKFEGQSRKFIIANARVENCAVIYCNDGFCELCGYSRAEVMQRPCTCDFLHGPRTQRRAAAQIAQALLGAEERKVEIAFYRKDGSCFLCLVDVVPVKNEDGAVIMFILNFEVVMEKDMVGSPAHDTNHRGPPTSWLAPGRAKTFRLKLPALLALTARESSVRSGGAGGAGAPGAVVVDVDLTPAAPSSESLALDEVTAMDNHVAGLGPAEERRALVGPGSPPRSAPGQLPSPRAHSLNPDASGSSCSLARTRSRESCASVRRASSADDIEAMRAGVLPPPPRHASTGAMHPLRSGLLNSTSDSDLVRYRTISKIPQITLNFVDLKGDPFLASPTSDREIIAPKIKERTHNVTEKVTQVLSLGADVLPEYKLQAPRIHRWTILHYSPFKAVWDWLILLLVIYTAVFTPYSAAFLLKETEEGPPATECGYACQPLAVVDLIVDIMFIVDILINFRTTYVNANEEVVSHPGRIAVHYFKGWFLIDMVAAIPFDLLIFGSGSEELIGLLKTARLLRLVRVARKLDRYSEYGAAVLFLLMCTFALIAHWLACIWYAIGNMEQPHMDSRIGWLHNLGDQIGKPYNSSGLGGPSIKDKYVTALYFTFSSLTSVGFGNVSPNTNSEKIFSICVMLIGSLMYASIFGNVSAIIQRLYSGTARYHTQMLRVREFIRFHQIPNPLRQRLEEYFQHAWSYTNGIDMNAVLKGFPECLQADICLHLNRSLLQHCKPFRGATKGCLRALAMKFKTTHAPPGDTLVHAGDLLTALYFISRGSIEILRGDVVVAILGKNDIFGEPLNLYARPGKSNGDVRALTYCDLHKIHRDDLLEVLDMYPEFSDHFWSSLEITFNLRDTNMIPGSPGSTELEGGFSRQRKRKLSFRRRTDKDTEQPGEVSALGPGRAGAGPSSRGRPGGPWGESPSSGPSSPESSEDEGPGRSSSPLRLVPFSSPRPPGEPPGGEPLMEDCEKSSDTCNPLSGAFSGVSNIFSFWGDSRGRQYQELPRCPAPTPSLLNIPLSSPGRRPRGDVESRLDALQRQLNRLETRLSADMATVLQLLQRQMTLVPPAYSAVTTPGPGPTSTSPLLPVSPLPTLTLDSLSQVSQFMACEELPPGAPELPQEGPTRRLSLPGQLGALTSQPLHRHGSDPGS

Question: `O=C(NCCS(=O)(=O)N1CCN(c2ccc(F)cc2)CC1)c1ccc(Br)o1` was tested. Which “hERG current change (%, negative = inhibition) at 10uM” value did it give?
Answer: -60.1%

Question: How did the “hERG current change (%, negative = inhibition) at 10uM” value turn out when `COc1cc(S(=O)(=O)NCCCn2ccnc2)ccc1Cl` was run?
Answer: 7.94%

Question: How did the “hERG current change (%, negative = inhibition) at 10uM” value turn out when `COc1ccc(CN2CCN(CCC(C)C)C(CCO)C2)cc1Cn1cncn1` (stereo not drawn) was run?
Answer: 1.78%

Question: With `Cc1ccc(-n2[nH]c(C)c(/C=N/Nc3ccc([N+](=O)[O-])cc3[N+](=O)[O-])c2=O)cc1` as the compound, how does the “hERG current change (%, negative = inhibition) at 10uM” value read?
Answer: 23.9%

Question: How did the “hERG current change (%, negative = inhibition) at 10uM” value turn out when `CCc1c(C)nc2ncnn2c1N1CCCC(C(=O)Nc2ccc(NC(C)=O)cc2)C1` (stereo not drawn) was run?
Answer: 14.2%

Question: `CCOC(=O)C1(CCOc2ccccc2)CCN(Cc2ccc(COC)o2)CC1` was tested. Which “hERG current change (%, negative = inhibition) at 10uM” value did it give?
Answer: -63.7%

Question: Which “hERG current change (%, negative = inhibition) at 10uM” value does the source give for `O=C(c1cccs1)N1CCN(S(=O)(=O)c2ccccc2)CC1` here?
Answer: -6.98%

Question: With `COc1ccc(N2CCN(C(=O)c3ccc(-n4nc(C)cc4C)cc3)CC2)cc1` as the compound, how does the “hERG current change (%, negative = inhibition) at 10uM” value read?
Answer: -19.4%

Question: For `Cc1c(CCC(=O)O)c(=O)oc2cc3occ(-c4ccc(Cl)cc4)c3cc12`, which “hERG current change (%, negative = inhibition) at 10uM” value is on record?
Answer: 21.7%

Question: With `CC(=O)c1ccc(NC(=O)C2C3C=CC(C3=C(c3ccccc3)c3ccccc3)C2C(=O)O)cc1` (stereo not drawn) as the compound, how does the “hERG current change (%, negative = inhibition) at 10uM” value read?
Answer: 2.53%

Question: `CCOC(=O)N1CCC(N2Cc3cccc(C(=O)NCc4ccccn4)c3C2=O)CC1` was tested. Which “hERG current change (%, negative = inhibition) at 10uM” value did it give?
Answer: -34.5%

Question: With `C/C(=N\N=C1\NC(=O)C(CC(=O)Nc2ccc(Cl)cc2)S1)c1ccco1` (stereo not drawn) as the compound, how does the “hERG current change (%, negative = inhibition) at 10uM” value read?
Answer: 13%

Question: Which “hERG current change (%, negative = inhibition) at 10uM” value does the source give for `Cc1ccc(C)c(S(=O)(=O)N2CCN(CC(=O)Nc3ccc([N+](=O)[O-])cc3)CC2)c1` here?
Answer: -40.7%

Question: `Cc1onc(-c2ccccc2)c1CNC(=O)C1COc2ccccc2O1` (stereo not drawn) was tested. Which “hERG current change (%, negative = inhibition) at 10uM” value did it give?
Answer: -23%

Question: How did the “hERG current change (%, negative = inhibition) at 10uM” value turn out when `COC(=O)c1scc(C)c1NC(=O)CC1NCCNC1=O` (stereo not drawn) was run?
Answer: 11.9%

Question: For `CSc1cc(C)nc(N(C)C(C)=O)n1`, which “hERG current change (%, negative = inhibition) at 10uM” value is on record?
Answer: 27.1%

Question: `CCC(=O)N(CC)c1nc(-c2cc(OC)ccc2OC)cs1` was tested. Which “hERG current change (%, negative = inhibition) at 10uM” value did it give?
Answer: 15%

Question: How did the “hERG current change (%, negative = inhibition) at 10uM” value turn out when `O=C(CCC1N=C2c3ccccc3N=C(SCc3ccc(Cl)cc3)N2C1=O)NCc1ccco1` (stereo not drawn) was run?
Answer: -52%

Question: For `CCN(CC)S(=O)(=O)c1ccc(/C=C/C(=O)OCC#N)cc1`, which “hERG current change (%, negative = inhibition) at 10uM” value is on record?
Answer: -12.4%

Question: How did the “hERG current change (%, negative = inhibition) at 10uM” value turn out when `CCCOc1ccc(C(=O)Nc2ccc(N3CCN(C(=O)c4ccco4)CC3)cc2)cc1` was run?
Answer: 13.2%

Question: How did the “hERG current change (%, negative = inhibition) at 10uM” value turn out when `CC1CC(C)CN(CCCNC(=O)c2ccc3nc(N4CCCCC4)sc3c2)C1` (stereo not drawn) was run?
Answer: -47.5%

Question: Which “hERG current change (%, negative = inhibition) at 10uM” value does the source give for `CC(C(=O)NCCCn1ccnc1)(c1ccccc1)c1ccccc1.Cl` here?
Answer: -73.1%

Question: For `Cc1cc(NC(=O)CSc2ccc(Cl)cc2)no1`, which “hERG current change (%, negative = inhibition) at 10uM” value is on record?
Answer: -3.36%

Question: How did the “hERG current change (%, negative = inhibition) at 10uM” value turn out when `O=C(CC1CCCC1)Nc1cc(S(=O)(=O)N2CCOCC2)ccc1O` was run?
Answer: 4.05%

Question: For `Cc1ccc(S(=O)(=O)N2CCN(C(=O)CCC(=O)NC3CCCc4ccccc43)CC2)cc1` (stereo not drawn), which “hERG current change (%, negative = inhibition) at 10uM” value is on record?
Answer: -17.3%

Question: How did the “hERG current change (%, negative = inhibition) at 10uM” value turn out when `C=CCc1cc(Cl)ccc1OCCOCCNC(C)(C)C.O=C(O)C(=O)O` was run?
Answer: -49.5%

Question: How did the “hERG current change (%, negative = inhibition) at 10uM” value turn out when `CCOc1cc(CNCCCN2CCOCC2)cc(Br)c1OCC(=O)Nc1cccc(C(F)(F)F)c1.Cl` was run?
Answer: -70.3%

Question: `O=C(NCCC1=CCCCC1)c1cc(COc2ccc(F)cc2Cl)on1` was tested. Which “hERG current change (%, negative = inhibition) at 10uM” value did it give?
Answer: 10.4%

Question: Which “hERG current change (%, negative = inhibition) at 10uM” value does the source give for `COc1ccc(C(C(=O)NC2CCCC2)N(C(=O)c2ccoc2C)c2cc(C)cc(C)c2)cc1` (stereo not drawn) here?
Answer: -10.9%

Question: How did the “hERG current change (%, negative = inhibition) at 10uM” value turn out when `CCOC(=O)Nc1ccccc1C(=O)Nc1cc(C)cc(C)c1` was run?
Answer: 28.9%

Question: With `CN1CCN(S(=O)(=O)c2cc(C(F)(F)F)ccc2Cl)CC1.Cl` as the compound, how does the “hERG current change (%, negative = inhibition) at 10uM” value read?
Answer: 10.4%

Question: Which “hERG current change (%, negative = inhibition) at 10uM” value does the source give for `CCOC(=O)c1sc(NC(=O)CCN2CCOCC2)c(C(=O)OCC)c1C` here?
Answer: -2.58%

Question: With `O=C(O)[C@H]1CCCC[C@H]1C(=O)Nc1ccc(Nc2ccccc2)cc1` as the compound, how does the “hERG current change (%, negative = inhibition) at 10uM” value read?
Answer: 4.15%

Question: For `CCOC(=O)C1(CC2CCCCO2)CCN(S(=O)(=O)c2cc(C)cs2)CC1` (stereo not drawn), which “hERG current change (%, negative = inhibition) at 10uM” value is on record?
Answer: -59%

Question: Which “hERG current change (%, negative = inhibition) at 10uM” value does the source give for `CCS(=O)(=O)N1Cc2ccccc2CC1C(=O)NCCc1c[nH]c2ccccc12` (stereo not drawn) here?
Answer: -0.595%

Question: With `O=C(N/N=C\c1cccc(Cl)c1)c1ccc(Cn2cccn2)o1` as the compound, how does the “hERG current change (%, negative = inhibition) at 10uM” value read?
Answer: -71.2%

Question: With `O=C(/C=C/c1cccc([N+](=O)[O-])c1)N1CCN(Cc2ccccc2)CC1` as the compound, how does the “hERG current change (%, negative = inhibition) at 10uM” value read?
Answer: -47.5%

Question: Which “hERG current change (%, negative = inhibition) at 10uM” value does the source give for `CCOC(=O)C1(Cc2ccc(OC)cc2)CCN(C(=O)c2sc(C)nc2C)CC1` here?
Answer: 1.86%

Question: For `CSc1nsc(SCC(=O)Nc2ccc(OC(C)=O)cc2)n1`, which “hERG current change (%, negative = inhibition) at 10uM” value is on record?
Answer: 4.1%

Question: Which “hERG current change (%, negative = inhibition) at 10uM” value does the source give for `CNCc1c(OCc2ccccc2)ccc2ccccc12.Cl` here?
Answer: -34.1%

Question: With `O=C(CN(Cc1ccco1)C(=O)CNS(=O)(=O)c1ccc(F)cc1)NCc1ccccc1` as the compound, how does the “hERG current change (%, negative = inhibition) at 10uM” value read?
Answer: -28.4%

Question: With `O=C(CSC1=Nc2ccccc2C2=NC(CC(=O)NC3CCCCC3)C(=O)N12)NCc1ccco1` (stereo not drawn) as the compound, how does the “hERG current change (%, negative = inhibition) at 10uM” value read?
Answer: -29.9%

Question: `CCOc1ccccc1/C=C/C(=O)NCC(=O)N1CCC(N(C)C2CCCCC2C)CC1` (stereo not drawn) was tested. Which “hERG current change (%, negative = inhibition) at 10uM” value did it give?
Answer: -54.7%

Question: `O=c1c(Cc2ccc(F)cc2)c(O)ccn1Cc1ccc(Cl)cc1Cl` was tested. Which “hERG current change (%, negative = inhibition) at 10uM” value did it give?
Answer: 6.08%

Question: With `O=C(Cc1ccccn1)c1ccc(O)cc1O` as the compound, how does the “hERG current change (%, negative = inhibition) at 10uM” value read?
Answer: 21.5%

Question: How did the “hERG current change (%, negative = inhibition) at 10uM” value turn out when `CCn1cc(C(=O)O)c(=O)c2cnc(N3CCNCC3)nc21` was run?
Answer: -65.4%

Question: Which “hERG current change (%, negative = inhibition) at 10uM” value does the source give for `O=C(CN(Cc1ccco1)C(=O)c1ccc(Cl)cc1)Nc1c(Cl)cc(Cl)cc1Cl` here?
Answer: 7.76%

Question: For `CCOc1cc(C=C2C(=O)NC(=O)NC2=O)ccc1OS(=O)(=O)c1ccccc1`, which “hERG current change (%, negative = inhibition) at 10uM” value is on record?
Answer: -18%

Question: `CC1(C)Cc2cccc(OCC(=O)N3CCN(c4ccc(F)cc4)CC3)c2O1` was tested. Which “hERG current change (%, negative = inhibition) at 10uM” value did it give?
Answer: -69.5%

Question: Which “hERG current change (%, negative = inhibition) at 10uM” value does the source give for `CCCCOc1ccc(OCCCN2CCOCC2)cc1.Cl` here?
Answer: -23.1%

Question: For `Brc1ccc(-c2csc(Nc3nc(-c4ccc(Br)cc4)cs3)n2)cc1`, which “hERG current change (%, negative = inhibition) at 10uM” value is on record?
Answer: 15%
